Assay results reported in PMC5540273 (PLoS ONE, 2017).

Assays:
Conditions in all cases: concentration: 1 μM, replicates: in singlicate; n = 1
CSK = test system: CSK
CSNK1A1L = test system: CSNK1A1L
CSNK1A1 = test system: CSNK1A1
CSNK1D = test system: CSNK1D
CSNK1E = test system: CSNK1E
CSNK1G1 = test system: CSNK1G1
CSNK1G2 = test system: CSNK1G2
CSNK1G3 = test system: CSNK1G3
CSNK2A1 = test system: CSNK2A1
CSNK2A2 = test system: CSNK2A2
CTK = test system: T1, CTK
T1 construct: gene MATK

DAPK1 = test system: DAPK1
DAPK2 = test system: DAPK2
DAPK3 = test system: DAPK3
DCAMKL1 = test system: T2, DCAMKL1
T2 construct: gene DCLK1

DCAMKL2 = test system: T3, DCAMKL2
T3 construct: gene DCLK2

DCAMKL3 = test system: T4, DCAMKL3
T4 construct: gene DCLK3

DDR1 = test system: DDR1
DDR2 = test system: DDR2
DLK = test system: T5, DLK
T5 construct: gene MAP3K12
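Further: KINOMEscan kinase panel screen.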

Row | Compound | %Inh (CSK) [%] | %Inh (CSNK1A1L) [%] | %Inh (CSNK1A1) [%] | %Inh (CSNK1D) [%] | %Inh (CSNK1E) [%] | %Inh (CSNK1G1) [%] | %Inh (CSNK1G2) [%] | %Inh (CSNK1G3) [%] | %Inh (CSNK2A1) [%] | %Inh (CSNK2A2) [%] | %Inh (CTK) [%] | %Inh (DAPK1) [%] | %Inh (DAPK2) [%] | %Inh (DAPK3) [%] | %Inh (DCAMKL1) [%] | %Inh (DCAMKL2) [%] | %Inh (DCAMKL3) [%] | %Inh (DDR1) [%] | %Inh (DDR2) [%] | %Inh (DLK) [%]
1 | COC(=O)c1cccc(NC(=O)NC2CCN(c3ccnc(Nc4ccc(F)cc4)n3)C2)c1 (stereo not drawn) [GSK1379725] | 0 | 3 | 0 | 21 | 7 | 0 | 0 | 9 | 0 | 0 | 0 | 0 | 0 | 0 | 0 | 0 | 12 | 0 | 0 | 0
2 | COc1ccc(CSc2nnc(-c3ccc4c(c3)CCO4)o2)cc1 | 0 | 3 | 0 | 0 | 0 | 0 | 0 | 0 | 0 | 0 | 0 | 0 | 18 | 0 | 0 | 0 | 0 | 0 | 15 | 0
3 | Cc1ccccc1-c1cc(-c2c[nH]nc2-c2ccccn2)ccn1 [GW680061] | 0 | 7 | 12 | 24 | 16 | 2 | 0 | 1 | 13 | 0 | 0 | 0 | 0 | 25 | 0 | 6 | 12 | 79 | 5 | 32
4 | CC(=O)c1c(C)c2cnc(Nc3ccc(N4CCNCC4)cn3)nc2n(C2CCCC2)c1=O | 0 | 0 | 24 | 8 | 99.9 | 0 | 0 | 0 | 0 | 13 | 0 | 0 | 13 | 6 | 0 | 0 | 0 | 0 | 0 | 0
5 | O=c1cc(N2CCOCC2)nc2n(Cc3cccc(Cl)c3Cl)c3ccccc3n12 [GSK2299009] | 21 | 11 | 0 | 19 | 41 | 8 | 0 | 17 | 11 | 31 | 0 | 13 | 0 | 11 | 12 | 7 | 10 | 22 | 0 | 0
6 | O=c1cc(N2CCOCC2)nc2n(Cc3ccccc3F)ccn12 [GSK2297428] | 0 | 0 | 28 | 25 | 33 | 9 | 0 | 28 | 0 | 0 | 0 | 0 | 0 | 13 | 57 | 0 | 3 | 10 | 0 | 0
7 | COc1ccc(Nc2nccc(N3CCC(NC(=O)c4cc5ccccc5s4)C3)n2)cc1 (stereo not drawn) [GSK1379738] | 2 | 2 | 0 | 9 | 34 | 0 | 0 | 17 | 5 | 0 | 0 | 0 | 0 | 25 | 14 | 0 | 0 | 80 | 23 | 28
8 | COc1cccc(C2=C(Nc3cc(Cl)c(O)c(Cl)c3)C(=O)NC2=O)c1 [SB-390767] | 0 | 5 | 0 | 13 | 24 | 100 | 0 | 25 | 0 | 0 | 10 | 0 | 0 | 17 | 11 | 0 | 26 | 96.1 | 18 | 0
9 | COc1ccc(CSc2nnc(-c3ccc4ncsc4c3)o2)cc1C(F)(F)F | 0 | 0 | 0 | 0 | 0 | 0 | 0 | 0 | 0 | 2 | 5 | 10 | 4 | 0 | 9 | 0 | 0 | 14 | 12 | 0
10 | CNCc1ccc2nc(NC(=O)c3ccc(C(C)(C)C)cc3)cn2c1 | 0 | 0 | 2 | 11 | 3 | 9 | 0 | 87 | 42 | 4 | 45 | 0 | 0 | 1 | 15 | 4 | 24 | 9 | 24 | 27
11 | CC(C)c1cc(-c2ccc3c(N)n[nH]c3c2)nc(N)n1 [GSK2250882] | 0 | 0 | 0 | 0 | 7 | 10 | 0 | 25 | 0 | 10 | 0 | 9 | 6 | 25 | 2 | 0 | 0 | 0 | 4 | 21
12 | Cc1ccccc1Cn1ccn2c(=O)cc(N3CCOCC3)nc12 [GSK2269905] | 0 | 0 | 0 | 4 | 28 | 0 | 0 | 22 | 0 | 0 | 0 | 0 | 0 | 0 | 0 | 7 | 4 | 0 | 0 | 0
13 | COc1cccc(CNC(=O)NC2CCN(c3ccnc(Nc4ccc(F)cc4)n3)C2)c1 (stereo not drawn) [GSK1379723] | 0 | 21 | 19 | 4 | 11 | 0 | 0 | 16 | 0 | 2 | 22 | 0 | 22 | 7 | 9 | 0 | 0 | 7 | 0 | 0
14 | O=C(Nc1n[nH]c2nc(-c3cccs3)c(Br)cc12)C1CC1 [SB-735297] | 12 | 6 | 0 | 0 | 0 | 0 | 0 | 17 | 26 | 51 | 13 | 0 | 0 | 0 | 0 | 0 | 0 | 0 | 0 | 0
15 | COc1cccc(NC(=O)Nc2ccc(C)c(-c3ccc(C(=O)Nc4ccncc4)cc3)c2)c1 [GSK1398474] | 0 | 0 | 0 | 31 | 42 | 8 | 25 | 34 | 0 | 10 | 0 | 28 | 8 | 0 | 1 | 7 | 0 | 94.2 | 36 | 6
16 | O=C(Nc1n[nH]c2nc(-c3ccco3)c(Br)cc12)C1CCN(Cc2ccccc2)C1.O=C(O)[C@H](O)[C@@H](O)C(=O)O (stereo not drawn) [SB-742034] | 11 | 8 | 21 | 28 | 0 | 4 | 32 | 0 | 22 | 37 | 71 | 0 | 28 | 17 | 14 | 7 | 20 | 0 | 0 | 0
17 | Cc1c(Cn2c(C)c(C)n3c(=O)cc(N4CCOCC4)nc23)cccc1C(F)(F)F [GSK2328680] | 0 | 10 | 0 | 24 | 20 | 0 | 0 | 21 | 2 | 5 | 0 | 0 | 0 | 3 | 0 | 21 | 5 | 0 | 11 | 14
18 | CC[C@@H]1CO[C@H](C(=O)Nc2ccccc2)CN1c1cc(-c2ccc3c(N)n[nH]c3c2)nc(NC)n1 [GSK2376236] | 0 | 4 | 0 | 39 | 42 | 7 | 31 | 39 | 12 | 10 | 0 | 17 | 37 | 47 | 2 | 0 | 90 | 0 | 11 | 0
19 | Cc1cccc2c(-c3ccncn3)c(-c3ccc(F)cc3)nn12 [GW515532] | 0 | 0 | 50 | 81 | 100 | 14 | 0 | 99.9 | 1 | 0 | 0 | 6 | 0 | 0 | 0 | 0 | 1 | 43 | 16 | 25
20 | COC(=O)C(NC(=O)NC1CCN(c2ccnc(Nc3ccc(F)cc3)n2)C1)c1ccccc1 (stereo not drawn) [GSK1379712] | 0 | 3 | 0 | 92 | 19 | 5 | 1 | 25 | 3 | 0 | 0 | 15 | 0 | 25 | 17 | 12 | 0 | 0 | 39 | 0
21 | CNc1nc(-c2ccc3c(N)n[nH]c3c2)cc(N2C[C@@H](C(=O)NC3CCCCC3)OC[C@H]2C)n1 [GSK2375584] | 1 | 16 | 66 | 41 | 38 | 2 | 4 | 26 | 1 | 8 | 0 | 26 | 34 | 40 | 24 | 0 | 31 | 15 | 36 | 37
